Bioassay records from PubChem.
This is one part of a sample in which hits are shown more often than they occur.
IL1B secr inh = inflammasome signaling inhibition, IL-1 beta readout | THP-1 LPS/ATP IL-1B secretion, AlphaLISA, 16 h; hits give low values | activity change, % at 57.5 µM | actives 4.7% (n = 360,000); in the data active = activity change below about -50%; inconclusive = mostly about -30% to -49%
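Secreted IL-1B measured by AlphaLISA bead assay after 16 h compound exposure of THP-1 cells; compounds (final up to 57.5 uM) added 1 h before LPS (250 ng/mL) and ATP (1.25 mM) stimulation; lower signal means less secretion.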
DT40 TDP1 CPT = DT40-hTDP1 cell growth loss with CPT; chicken DT40 Tdp1-/-;hTDP1 cells + 20 nM CPT, ATP luminescence, 48 h; Potency, µM (doses to about 46.2 µM), without a hit: top-dose activity change, negative = growth inhibition, hits mostly inhibitors; actives 12% (n = 420,000); also: potency is read from the fitted curve at half-maximal effect; nearly all actives have a fitted effect of over 55% in size
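Chicken DT40 Tdp1-/- cells stably complemented with human TDP1 were seeded at 400 cells/well in medium containing 20 nM camptothecin, exposed to pin-transferred compounds, and grown at 37 °C for at least 48 hr. Viability was read as ATP luminescence.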
HT1080 IDH1KD tx = HT-1080 IDH1 knockdown cell toxicity (counter line); HT-1080 IDH1 knockdown viability, ATP luminescence, 48 h; Potency, µM (series often up to 46.1 µM), without a hit: at the highest dose activity, negative = toxicity, most hits filed as cytotoxic; actives 2% (n = 360,000); AID 686971;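 also: potency is read from the fitted curve at half-maximal effect; 0% = DMSO wells and -100% = cell-free medium wells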
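Assay cells: HT-1080 with IDH1 knockdown, 750 per well, RPMI/5% FBS. Exposure: 48 h at 37 °C following 2 h pre-incubation. Read: CellTiter-Glo luminescence; fitted concentration-response, curve class assigned.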
TDP1 cell noCPT = qHTS for Inhibitors of human tyrosyl-DNA phosphodiesterase 1 (TDP1): qHTS in cells in absence of CPT; DT40 Tdp1-/- hTDP1 cells, no CPT, ATP luminescence, 48 h; Potency, µM (top dose mostly 46.2 µM), inactives show top-dose activity change, negative = growth inhibition, actives largely listed as inhibitors; actives 15% (n = 420,000); AID 686978, 2013; also: potency is read from the fitted curve at half-maximal effect; nearly all actives have a fitted effect of over 55% in size
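DT40 Tdp1-/-;hTDP1 cells, no CPT (DMSO vehicle only), 400 cells/well; compounds pin-transferred; ≥48 hr, 37 °C; CellTiter-Glo 30 min RT dark, luminescence read.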
HT1080NT lethal = kills 2HG-producing HT-1080-NT fibrosarcoma cells; HT-1080-NT fibrosarcoma viability, CellTiter-Glo ATP luminescence, 48 h; Potency, µM (doses to about 46.1 µM), without a hit: at the highest dose activity, negative = less viability, hits mostly cytotoxic; actives 1.6% (n = 360,000); AID 686970;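 also: NT is the 2HG producing partner of a matched IDH1 knockdown line; potency is read from the fitted curve at half-maximal effect; 0% = DMSO-treated cells and -100% = media-only wells without cells; nearly all actives have a fitted effect of over 55% in size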
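Toxicity toward the 2HG-producing NT line was scored as %Activity, normalised to DMSO and no-cell wells, from CellTiter-Glo luminescence after 48 hours' treatment.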
ALOX12 inh = ALOX12 (human) lipoxygenase inhibition. P18054. actives 1.1% (n = 580,000). purified 12hLO, xylenol orange hydroperoxide absorbance. Potency, µM (doses to about 108 µM), for the others: top-dose activity change, negative = inhibition, actives largely listed as inhibitors; also: potency is read from the fitted curve at half-maximal effect
Target sequence (P18054 whole entry, looked up): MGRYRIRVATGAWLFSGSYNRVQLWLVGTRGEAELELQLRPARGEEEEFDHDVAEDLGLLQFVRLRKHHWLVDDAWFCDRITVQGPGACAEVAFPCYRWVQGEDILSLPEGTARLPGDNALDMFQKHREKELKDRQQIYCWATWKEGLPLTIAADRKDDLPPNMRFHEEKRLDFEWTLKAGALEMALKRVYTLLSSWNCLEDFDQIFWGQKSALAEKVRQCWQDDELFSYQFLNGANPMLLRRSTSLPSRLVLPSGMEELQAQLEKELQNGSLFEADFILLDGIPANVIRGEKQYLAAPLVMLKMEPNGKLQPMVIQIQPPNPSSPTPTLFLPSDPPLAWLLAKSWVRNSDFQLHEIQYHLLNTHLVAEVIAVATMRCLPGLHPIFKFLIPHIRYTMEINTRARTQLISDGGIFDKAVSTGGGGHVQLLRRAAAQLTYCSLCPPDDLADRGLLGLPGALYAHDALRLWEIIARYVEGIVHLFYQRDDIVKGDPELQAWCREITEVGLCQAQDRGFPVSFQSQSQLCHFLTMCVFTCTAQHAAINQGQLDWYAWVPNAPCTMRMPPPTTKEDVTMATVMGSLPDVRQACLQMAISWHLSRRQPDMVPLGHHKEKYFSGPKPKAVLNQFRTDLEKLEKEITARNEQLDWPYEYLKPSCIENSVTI
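Purified human 12hLO at 150 nM in 25 mM Hepes, 0.01% Triton X-100, pH 7.0, preincubated 15 min at room temperature with compound. Reaction started with 40 uM arachidonic acid, 30 min at room temperature. Hydroperoxide measured by Fe-xylenol orange, 573/405 nm absorbance ratio.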
Active calls of the source: *; i = inactive; ? = inconclusive; / = no result given; ! = repeats disagree; [ ] = remark or other dose. Unless noted, calls follow the shape of the dose curve; as a rule, active = well fitted curve in the direction sought with a large enough effect; inconclusive = small, poorly fitted or top-dose-only effect, or another doubt; inactive = no such curve, though single readings can be large; an effect the other way counts as inactive or inconclusive. Unless noted, % is scaled to controls: 0 for no effect and ±100 for the full control effect.

SMILES	IL1B secr inh	DT40 TDP1 CPT	HT1080 IDH1KD tx	TDP1 cell noCPT	HT1080NT lethal	ALOX12 inh
O=C([C@@H]1C[C@H](F)CN1S(=O)(=O)c1ccc(Br)cc1)N1CCCCC1	/	/	/	/	/	13%
Clc1ccc(-c2ccc(/C=N/Nc3cc(N4CCOCC4)nc(N4CCOCC4)n3)o2)cc1	?	-93%	?	16µM*	?	-1%
CN(Cc1ccc(F)cc1)C(=O)C(Cc1ccccc1)NC(=O)c1ccccc1 (stereo not drawn)	-18	?	1%	18µM*	-4%	-25%
Oc1ccc2ccccc2c1/C=N/Nc1nnc(-c2ncc[nH]2)c2ccccc12	69	5.2µM*	5.2µM*	5.2µM*	5.8µM*	?
CC1CC(=O)Nc2cc(S(=O)(=O)NCCc3cccs3)ccc2S1 (stereo not drawn)	/	/	/	/	/	4%
Cc1ccc(OCC(=O)N/N=C\c2c(C)n(C)c3ccccc23)c([N+](=O)[O-])c1	?	?	?	18µM*	-29%	/
CCOC(=O)c1cccc(NC(=O)C2CCN(S(=O)(=O)c3ccc4c(c3)oc(=O)n4C)CC2)c1	/	?	/	21µM*	/	0%
CC(=O)N(Cc1nc(-c2ccc(C)cc2)no1)C1CCCCC1	/	/	/	/	/	15%
Nc1nnc(SC2CC(=O)N(c3ccccc3)C2=O)s1 (stereo not drawn)	-89*	7.3µM*	2%	3.3µM*	2%	-22%
Cc1ccc(C)c2nc3sc(C(=O)N4CCOCC4)c(N)c3cc12	53	?	3.3µM*	?	4.1µM*	?
COC1CCC12CCN(C(=O)C1CCCCC1)CC2 (stereo not drawn)	/	/	/	/	/	24%
C[C@@H](C(=O)NC1CCN(Cc2ccccc2)CC1)N1Cc2ccccc2C1=O	/	/	/	/	/	11%
CCCC(=O)OC[C@H]1CN(C2CCCC2)S(=O)(=O)c2c(Oc3ccc(C(C)(C)C)cc3)cccc2O1	/	/	/	/	/	-22%
CCc1ccc(NC(=O)C2CCN(S(=O)(=O)c3cccs3)CC2)cc1	-80*	?	-29%	?	?	-16%
COc1ccc(-c2noc(CSc3nc4ccccc4[nH]3)n2)cc1OC	/	23µM*	/	18µM*	/	-21%
CCc1nc2c(OCc3ccccc3C(=O)OC)cccn2c1N(C)C(=O)c1ccncc1	23	?	5%	-23%	13%	-11%
O=C(Nc1ccc(Cl)cc1F)c1ccc(=O)n(CCOc2ccccc2)n1	/	/	/	/	/	1%
Cc1ccc(/C=C/c2onc(C)c2S(=O)(=O)N2CCC(C(=O)N3CCN(c4cccc(C)c4)C(C)C3)CC2)cc1 (stereo not drawn)	/	21µM*	/	12µM*	/	0%
CC(C)c1ccc(Nc2ncnc3onc(-c4ccc(F)cc4)c23)cc1	/	18µM*	/	?	/	-5%
COc1ccc(-c2[nH]c3ccccc3c2SCCNC(=O)c2cc(OC)c(OC)c(OC)c2)cc1	/	5.2µM*	/	3.7µM*	/	-56%
COc1ccc(CNC(=O)c2cc3cccc4c3n2CC(C)S4)cc1OC (stereo not drawn)	/	?	/	23µM*	/	?
CC(C)c1ccc(CNC(=O)CCC2CCN(C(=O)c3ccccc3F)CC2)cc1	/	/	/	/	/	-11%
O=C(NCc1ccc(F)cc1)c1cc(C2CCCN(C(=O)c3ccccn3)C2)on1 (stereo not drawn)	0	-21%	-4%	-6%	4%	11%
Cc1ccc(Nc2ncnc(N)c2[N+](=O)[O-])cc1Cl	/	/	/	/	/	-46%
COc1ccc(OC)c(-c2noc(CSc3nnc(-c4ccccc4)n3-c3ccccc3)n2)c1	/	15µM*	/	5.2µM*	/	-13%
SMILES	IL1B secr inh	DT40 TDP1 CPT	HT1080 IDH1KD tx	TDP1 cell noCPT	HT1080NT lethal	ALOX12 inh
COc1ccccc1CNC(=O)CCc1nnc2ccc(NCc3ccccc3Cl)nn12	/	/	/	/	/	-20%
Cc1sc2ncnc(NC3CCN(Cc4ccccc4)CC3)c2c1C	?	2.6µM*	?	3.7µM*	?	4%
CN(C)/C=C/C(=O)c1ccc(-n2cccc2)cc1	20	-5%	0%	-5%	-5%	?
COc1ccc(OCc2nc3c4cc(OC)c(OC)cc4nc(=S)n3[nH]2)cc1	21	6.5µM*	-16%	6.5µM*	0%	-25%
CCCCCCCCCn1c2c(c(=N)c3c1CCC3)CCC2	-97*	0.058µM*	?	0.018µM*	1.5µM*	/
CC(=O)c1ccc(N2CCN(C(=O)C3CCN(S(=O)(=O)c4cn(C)cn4)CC3)CC2)cc1	/	-12%	/	-9%	/	-16%
CN(C)/C=C/C(=O)c1ccc(Cl)c([N+](=O)[O-])c1	-96*	-8%	-4%	?	5%	?
CC(C)=CCCC1=CC[C@H](C(=O)O)[C@H](C(=O)O)C1	/	3%[9.04 µM]	/	0%[9.04 µM]	/	12%
Cc1cccc(N2CCN(C(=O)CNC(=O)c3ccccc3)CC2)c1C	-2	-11%	?	?	-25%	-3%
Cc1nc(C)c(CC(=O)N2CCOc3ccc(CN4CCN(c5ccccn5)CC4)cc3C2)s1	/	?	/	7.3µM*	/	31%
O=C(COC(=O)c1cc(-c2cccc(Br)c2)nc2ccccc12)NCC1CCCO1 (stereo not drawn)	13	0.016µM*	-2%	-17%	3%	-2%
O=C(CSc1nc(Nc2ccccc2)nc(N2CCOCC2)n1)Nc1ccccc1Cl	-7	16µM*	-4%	11µM*	-6%	-11%
COCCNc1nc(Cl)c(C#N)s1	19	-1%	-8%	-5%	12%	2%
COc1cccc(-c2csc(N3CCN(C(=S)Nc4ccc(Cl)cc4)CC3)n2)c1	-82*	?	0%	?	-21%	-17%
Cn1ccc2c(-c3cccc4ccccc34)cc3c(c21)C1CCC3C1 (stereo not drawn)	19	-51%	-10%	?	-4%	0%
COc1ccc(C(O)c2nc(-c3ccc(F)cc3OC)cs2)cc1 (stereo not drawn)	-16	26µM*	16%	?	-5%	7%
O=C1CC(SCCc2nc3ccccc3[nH]2)C(=O)N1c1ccc(F)c(Cl)c1 (stereo not drawn)	11	-2%	1%	-2%	3%	?
Cc1cccc2c(=O)c(-c3ccccc3)c(NC(=O)c3cccc([N+](=O)[O-])c3)oc12	/	/	/	/	/	8%
CCn1c(CN2CCC(C)CC2)nc2cc(NC(=O)COc3ccc(Cl)c(C)c3)ccc21	/	6.5µM*	/	5.2µM*	/	-7%
Cc1[nH]c2ccccc2c1C(=O)C(=O)Nc1ccc2c(c1)OCO2	-10	-17%	0%	?	9%	-18%
